Screens: PubChem, National Center for Advancing Translational Sciences (NCATS)
HepG2 viability: counter-screen for TGF-b inhibitors: cytotoxicity in HepG2 cells. 410,000 compounds, 0.76% hits. Potency, µM (doses to about 46.1 µM), without a hit: at the top dose activity change, negative = cytotoxicity, most hits filed as cytotoxic. HepG2 CAGA-GFP viability, ATP luminescence, 18 h
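HepG2 CAGA-GFP cells (1000/well, DMEM with 1% FBS) received compound, then TGF-beta at 500 pg/mL final, and were incubated 18 hours at 37 degrees C. Viability was read by CellTiter-Glo luminescence. Media-only wells were set as complete cell-killing and DMSO as no toxicity.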
TDP1 cell noCPT: qHTS for Inhibitors of human tyrosyl-DNA phosphodiesterase 1 (TDP1): qHTS in cells in absence of CPT | 420,000 compounds, 15% hits | DT40 Tdp1-/- hTDP1 cells, no CPT, ATP luminescence, 48 h | Potency, µM (highest dose often 46.2 µM), without a hit: at the top dose activity change, negative = growth inhibition, most hits filed as inhibitors; note: % is set by controls: 0 for no effect and ±100 for the full control effect; nearly all actives have a fitted effect of over 55% in size
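Camptothecin absent (DMSO only). Human TDP1-complemented DT40 knockout cells, 400 cells/well, 37 °C for minimum 48 hr; ATP measured via CellTiter-Glo, 30 min dark incubation, luminescence.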
DT40 TDP1 CPT: DT40-hTDP1 cell growth loss with CPT. AID 686979. chicken DT40 Tdp1-/-;hTDP1 cells + 20 nM CPT, ATP luminescence, 48 h. 420,000 compounds, 12% hits. Potency, µM (top dose mostly 46.2 µM), for the others: at the top dose activity change, negative = growth inhibition, actives largely listed as inhibitors; note: % is set by controls: 0 for no effect and ±100 for the full control effect; nearly all actives have a fitted effect of over 55% in size
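Chicken DT40 Tdp1-/- cells complemented with human TDP1, 400 cells/well, exposed to compounds plus 20 nM camptothecin for at least 48 h at 37 C; viability read as ATP content by CellTiter-Glo luminescence.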
HT1080NT lethal: kills 2HG-producing HT-1080-NT fibrosarcoma cells | Potency, µM (highest dose often 46.1 µM), for the others: at the highest dose activity, negative = less viability, most hits filed as cytotoxic | 360,000 compounds, 1.6% hits | HT-1080-NT fibrosarcoma viability, CellTiter-Glo ATP luminescence, 48 h | AID 686970;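 note: NT is the 2HG producing partner of a matched IDH1 knockdown line; 0% = DMSO-treated cells and -100% = media-only wells without cells; nearly all actives have a fitted effect of over 55% in size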
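Viability of the 2HG-overproducing fibrosarcoma line after 48 hours of compound exposure at 37 degrees C was determined by luminescence with CellTiter-Glo, and concentration-effect curves were then fitted and categorized.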
TGFb inhibitor: inhibitors of TGF-b signaling | HepG2 CAGA-GFP TGF-b/SMAD3 reporter, GFP fluorescence, 18 h; TGF-beta stimulated, 500 pg/mL final | Potency, µM (series often up to 46.1 µM), inactives show at the highest dose activity, negative = inhibition, usual class: inhibitors | 410,000 compounds, 1.2% hits; note: % is set by controls: 0 for no effect and ±100 for the full control effect; nearly all actives have a fitted effect of over 65% in size
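Per well, imaged GFP fluorescence of HEPG2 CAGA-GFP cells gives the signal; cells get compound, then TGF-beta (500 pg/mL final), 18 h at 37 degrees C; %Activity versus -TGF-beta and +DMSO controls.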
HT1080 IDH1KD tx: toxicity to HT-1080 IDH1 knockdown cells (counter line); HT-1080 IDH1 knockdown viability, ATP luminescence, 48 h; Potency, µM (titrated, usually from 46.1 µM), for inactives: at the highest dose activity, negative = toxicity, hits mostly cytotoxic; 360,000 compounds, 2% hits;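 note: 0% = DMSO wells and -100% = cell-free medium wells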
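Cytotoxicity counter-line: IDH1KD HT-1080, 48 h, CellTiter-Glo. Curves classed by r2, magnitude and activity.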
The depositor's hits bear a star; ? = inconclusive; nt = no result shown; [ ] = remark or other dose. In the library only some 17% were active in any assay of this set; here they are far more common. Calls come from the whole dose curve; as a rule, active = well fitted curve in the direction sought with a large enough effect; inconclusive = small, poorly fitted or top-dose-only effect, or another doubt; inactive = no such curve, though single readings can be large; an effect the other way counts as inactive or inconclusive. Potency is the fitted concentration of half-maximal effect.

SMILES	HepG2 viability	TDP1 cell noCPT	DT40 TDP1 CPT	HT1080NT lethal	TGFb inhibitor	HT1080 IDH1KD tx
Cc1cccc(NC(=O)N2CC=C(c3c[nH]c4ccccc34)CC2)c1C	-58%	23µM*	16µM*	nt	38%	nt
CC(C)(C)c1ccc(S(=O)(=O)/C=C\C#N)cc1	nt	0.53µM*	0.47µM*	nt	nt	nt
Cc1ccc(C)c(OCc2cc(C(=O)N3CCN(c4ccccc4)CC3)no2)c1	-16%	-2%	?	8%	-17%	4%
COCCCn1c(SCC(N)=O)nnc1-c1ccccc1	-10%	-21%	-8%	0%	-14%	9%
O=C(Nc1ccccc1)N(Cc1cccc(Cl)c1)c1ccccn1	-6%	?	23µM*	nt	11%	nt
Nc1ccc(Cc2nc3c(ccc4ccccc43)[nH]2)cc1	0%	-18%	-16%	?	?	?
Cn1cnnc1SCC(=O)Nc1cccc(S(=O)(=O)N2CCCCCC2)c1	-6%	-2%	-6%	2%	-14%	4%
O=C(Nc1ccc(Oc2ccccc2)cc1)c1ccc2nc([C@@H]3O[C@H](CO)[C@H](O)[C@H](O)[C@H]3O)[nH]c2c1	16%	6%	2%	?	-2%	?
COc1ccc2c(Sc3ccc(Cl)cc3)c(C(=O)N3CCC(C)CC3)[nH]c2c1	-95%	?	-23%	nt	11µM*	nt
CCOC(=O)c1c(C)n(-c2ccccc2)c2ccc(OC(=O)c3ccccc3Cl)cc12	-7%	16µM*	?	nt	5%	nt
CNC(C)C#Cc1ccc2oc3cccc(OC)c3c(=O)c2c1 (stereo not drawn)	-15%	?	?	9%	-15%	9%
COc1ccc(N2CCN(c3ccc4nnc(CCC(=O)Nc5ccc(C)cc5)n4n3)CC2)cc1	-4%	23µM*	?	-2%	-5%	0%
O=C(NC1CCC1)C1CCC(=O)N(Cc2ccc(Cl)cc2)C1 (stereo not drawn)	11%	-10%	3%	2%	5%	3%
Fc1ccc(-n2ncc3c(Nc4ccc5c(c4)OCCO5)ncnc32)cc1	-4%	29µM*	13µM*	nt	?	nt
O=C(COC(=O)c1ccc2ccccc2n1)c1ccc(F)cc1	0%	15%	-1%	11%	-3%	7%
CCN(Cc1ccccc1)c1ccc(/C=N/NS(=O)(=O)c2ccc(C)c([N+](=O)[O-])c2)cc1	-21%	23µM*	?	-11%	?	-17%
CCOc1ccc(CCNC(=O)COC(=O)c2sccc2C)cc1OCC	2%	13µM*	?	3%	-29%	4%
CCN(CC(F)(F)C(F)F)S(=O)(=O)c1ccc(NC(=O)OC)cc1	3%	16µM*	26µM*	-24%	5%	-16%
COc1ccccc1-c1cc(NCc2cnc(C)cn2)ncn1	nt	6%	14%	nt	nt	nt
COc1ccc(C(=O)NCc2ccc3c(c2)cc(C)n3C)cc1	-25%	2%	9%	4%	-19%	13%
COc1ccc(CN(C)CC2CCCN(CCc3ccccc3C)C2)cc1O (stereo not drawn)	-31%	?	-23%	?	-18%	?
N#Cc1c(N)nc(Sc2ccc(Cl)cc2)c(C#N)c1-c1ccccc1Cl	-19%	15µM*	16µM*	?	-21%	?
O=C(Nc1ccc2nc(C3CC3)n(Cc3ccc(F)cc3)c(=O)c2c1)c1ccco1	7%	?	20µM*	-13%	?	-18%
CS(=O)(=O)c1ccc(Nc2nc(C(N)Cc3ccc(Cl)cc3)cs2)cc1 (stereo not drawn)	-33%	16µM*	12µM*	15µM*	?	?
